# PubChem BioAssay (NCATS)
# Results filed as inconclusive are left out. A call without a number means that no potency is given here. Values without a mark were called inactive. Calls of active or inactive are those of the source. Calls come from the whole dose curve; as a rule, active = well fitted inhibition curve with a large enough effect; inconclusive = small, poorly fitted or top-dose-only effect; inactive = flat fitted curve, though single readings scatter.
# Key:
# [1] = test system: CRL-7250; test: qHTS assay to identify novel small-molecules to repurpose for Merkel cell carcinoma treatment (AID 1296009); conditions: MCC and control cell lines, CellTiter-Glo viability, 72 h; at 44.8 µM (top of the series) unless noted
# Method in brief: (§1)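 72 hr, 37 degree celsius; NPC 8-pt / MIPE 11-pt dose response; compound pinned in DMSO; CellTiter-Glo, 10 min RT, luminescence; normalized to no-cell and DMSO controls.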
# [2] = test system: HaCat; test: Cytotoxic Profiling of Annotated Libraries Using Quantitative High-Throughput Screening (AID 1296008); conditions: Five cell lines viability, CellTiter-Glo ATP luminescence, 48-72 h; max response: hits give low values
# Method in brief: (§2)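 Cytotoxicity was measured as CellTiter-Glo ATP luminescence, read after 10 min at room temperature. Compound treatment of the cells lasted 48 or 72 hr at 37 degrees Celsius in a qHTS format.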
# [3] = test system: KB-3-1; test: as above; conditions: Five cell lines viability, CellTiter-Glo ATP luminescence, 48-72 h; max response: hits give low values
# Method in brief: as §2
# [4] = test system: NIH3T3; test: as above; conditions: Five cell lines viability, CellTiter-Glo ATP luminescence, 48-72 h; max response: hits give low values
# Method in brief: as §2
# [5] = test system: HACAT; test: qHTS assay to identify novel small-molecules to repurpose for Merkel cell carcinoma treatment (AID 1296009); conditions: MCC and control cell lines, CellTiter-Glo viability, 72 h; at 44.8 µM (top of the series) unless noted
# Method in brief: as §1
# [6] = test system: W2; test: qHTS profiling for inhibitors of Plasmodium falciparum proliferation (AID 504749); note: potency is the fitted concentration of half-maximal effect; conditions: P. falciparum in erythrocytes, SYBR Green DNA, 72 h; series mostly up to 28.7 µM
# Method in brief: (§3)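 Infected RBCs, 0.3% parasitemia/2.5% Hct final; cpd 72 h, 37 C, 5% CO2; lysis buffer with saponin/triton/SYBR Green I, o/n RT dark; FI 485/535; norm. to artemisinin (0.29 uM) and DMSO.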
# [7] = test system: TAB165; test: as above; conditions: P. falciparum in erythrocytes, SYBR Green DNA, 72 h; series mostly up to 28.7 µM
# Method in brief: as §3
# Note: nearly all actives have a fitted effect of over 60% in size.
smiles,measurement,setting,value
NCCNC(=O)c1ccc(Cl)cn1,outcome,[1],inactive
Cc1cc(O)c(C)c(C)c1O,outcome,[1],inactive
CC(=O)N1C[C@H](O)C[C@H]1C(=O)O,outcome,[1],inactive
CC(=O)OCC(=O)Nc1cc(C#N)cc(NC(=O)COC(C)=O)c1Cl,outcome,[1],inactive
O=C(O)c1cccc(-c2noc(-c3ccccc3F)n2)c1,outcome,[1],inactive
Fc1ccc(C(c2ccc(F)cc2)N2CCNCC2)cc1,outcome,[1],inactive
CN1C[C@H](C(=O)N[C@]2(C)O[C@@]3(O)[C@@H]4CCCN4C(=O)[C@H](Cc4ccccc4)N3C2=O)C[C@@H]2c3cccc4[nH]cc(c34)C[C@H]21,outcome,[1],inactive
CCCC(=O)OC[C@@H](OC(=O)CCC)[C@@H](OC(=O)CCC)[C@H](Cn1c2nc(=O)[nH]c(=O)c-2nc2cc(C)c(C)cc21)OC(=O)CCC,outcome,[1],inactive
CN1CCOC(c2ccccc2)c2ccccc2C1 (stereo not given),outcome,[1],inactive
OC(CCN1CCCCC1)(c1ccccc1)C1CC2C=CC1C2 (stereo not given),outcome,[1],inactive
COc1ccc(-c2nc3ccc(C4=NNC(=O)CC4C)cc3[nH]2)cc1 (stereo not given),outcome,[1],inactive
CCC(=O)O[C@]1(C(=O)CCl)[C@@H](C)C[C@H]2[C@@H]3CCC4=CC(=O)C=C[C@]4(C)[C@@]3(F)[C@@H](O)C[C@@]21C,outcome,[1],inactive
Oc1ccc([C@H]2CNCc3c2ccc(O)c3O)cc1O,outcome,[2],inactive
same,max response,[3],-14.2%
same,max response,[4],-2.59%
same,outcome,[5],inactive
NS(=O)(=O)c1cc2c(cc1Cl)NCNS2(=O)=O,outcome,[1],inactive
CCOC(=O)[C@H](CCc1ccccc1)N[C@@H](C)C(=O)N1C(=O)N(C)C[C@H]1C(=O)O,outcome,[1],inactive
CCOc1cc(N)c(Cl)cc1C(=O)NCC1CN(Cc2ccc(F)cc2)CCO1 (stereo not given),outcome,[1],inactive
COc1ccc(CN2CCN(C(c3ccc(F)cc3)c3ccc(F)cc3)CC2)c(OC)c1OC,outcome,[1],inactive
CC1(C)[C@@H]2CC[C@@]1(C)C(=O)C2,outcome,[1],inactive
C[C@H](N)[C@H](O)c1ccc(O)c(O)c1,outcome,[2],inactive
same,max response,[3],-14.6%
same,max response,[4],-48.1%
same,outcome,[5],inactive
CCCCOc1cc(C(=O)OCCN(CC)CC)ccc1N,outcome,[1],inactive
C[C@@H]1CC[C@@]2(OC1)O[C@H]1C[C@H]3[C@@H]4CC[C@H]5C[C@@H](O)CC[C@]5(C)[C@H]4CC(=O)[C@]3(C)[C@H]1[C@@H]2C,outcome,[1],inactive [at 4.96 µM]
CC(=O)SC[C@@H](Cc1ccccc1)C(=O)NCC(=O)OCc1ccccc1,outcome,[1],inactive
CN1CCCCC1CCN1c2ccccc2Sc2ccc(S(C)=O)cc21 (stereo not given),outcome,[1],inactive
O=C1NCN(c2ccccc2)C12CCN(CCCOc1ccc(F)cc1)CC2,Potency,[6],5.36 µM (active)
same,max response,[3],25%
CCn1cc(C(=O)O)c(=O)c2cc(F)c(N3CCN(C)CC3)cc21,outcome,[1],inactive [at 17.4 µM]
CC(C)(O)C(Cl)(Cl)Cl,Potency,[7],1.78 µM (active)
same,Potency,[6],1.51 µM (active)
same,outcome,[5],inactive
